This note sets out measurements from PubChem BioAssay (NCI).

Molecules are shown by their SMILES. About 79,000 compounds went through this panel and 15% of them were active in at least one assay; those are over-represented in the sample as a whole. A number with no mark means an inactive call. The source made the active and inactive calls. Cut-off read from the data, not from the text of the source: active = growth inhibition above about 70%; inactive = the rest.

This assay in a line: NCI Yeast Anticancer Drug Screen. Data for the rad50EPP+ strain (AID 151).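 Note: 0% = growth of vehicle-treated control cultures.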 Particulars: S. cerevisiae rad50 mutant strain, at 11.0 µM, stronger effect = higher value. The gist of the method: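 rad50EPP+ yeast treated with test compounds. Readout: growth vs vehicle control.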
For the molecule `CS(=O)(=O)SCc1ccc([N+](=O)[O-])cc1`, the growth inhibition was 97% (active).

For the molecule `Cc1csc(=S)n1OC(=O)NC1CCCCC1`, the growth inhibition was 99% (active).

For the molecule `CCOc1ccc(NC(=O)C2=C(C)NC(C)=C(C(=O)Nc3ccc(OCC)cc3)C2c2cccc([N+](=O)[O-])c2)cc1`, the growth inhibition was 1%. Regarding `CC(C)(C)N=C(NO)c1ccccc1`, the growth inhibition is 14%.

Consider `CCCCC/C(=C(\C#N)C(=O)OCC)c1ccccc1`, for which the growth inhibition was 13%.

On to `O=C(NCCCl)Sc1ccc(Cl)cc1`, for which the growth inhibition is 22%. In the case of `O=C1Nc2ccc(Br)cc2C1=Nc1ccc2c(c1)OCO2`, the growth inhibition was -45%.

For the molecule `CCC(C)OC(=O)Nc1ccc(C)c(NC(=O)OC(C)CC)c1` (centres undefined), the growth inhibition was -1%. Consider `O=C(O)c1cc2ccc(Cl)cc2c(O)c1C1=CCCCC1`, for which the growth inhibition is 13%. The same measure for `CN(C)Cc1cc(N=Nc2ccc(Cl)cc2)ccc1OC(=O)c1ccccc1`: 20%; for `CN1CCN(C(=O)/C=C/C(=O)c2ccccc2)CC1`: 31%.

As to `CCCC/C=C/C(C)(C(=O)OCC)C(=O)OCC`, the growth inhibition is 4%.

With `Cc1nc(-c2cc3cc([N+](=O)[O-])ccc3oc2=O)cs1`, the growth inhibition is 57%. The same measure for `Cc1nc2ccccc2nc1NNc1ccccc1`: 22%. Next, `CN(C)[C@@H]1C(=O)C(C(N)=O)=C(O)[C@@]2(O)C(=O)C3=C(O)c4c(O)cccc4C[C@H]3C[C@@H]12`: 14%. The same measure for `COc1ccc(NC(=O)CC2SC(=Nc3ccccc3C)NC2=O)c([N+](=O)[O-])c1` (centres undefined): 1%; for `COc1cc(O)c2c(c1O)C(=O)c1cc(C)ncc1C2=O`: 19%; for `CSc1nnc(SC)nn1`: -2%.

Regarding `COc1cc(/C=C2\CCC/C(=C\c3ccc(O)c(OC)c3)C2=O)ccc1O`, the growth inhibition is 24%. The same measure for `CN(C)CCNC(=O)c1cccc2cc([N+](=O)[O-])ccc12`: 64%; for `CCC(C)(C)c1ccc(Oc2cccc(C(=O)O)c2)cc1`: 25%; for `CCCCCCSc1ncnc2[nH]ncc12`: 10%.

As to `CC(=O)Nc1ccc(/C=C/[N+](=O)[O-])cc1`, the growth inhibition was 51%. For the molecule `CCOC(=O)c1[nH]n(-c2ccccc2)c(=O)c1C=NC(=S)C(N)=S`, the growth inhibition was 5%. As for `CCCC(O)C1CC(C(C)C)CCC1C` (centres undefined), the growth inhibition is 7%. Take `O=[n+]1c2ccccc2n([O-])c2cc(Br)ccc21`: the growth inhibition was 99% (active). With `CN(C)CCNC(=O)c1cccc2c1Oc1c(cccc1[N+](=O)[O-])O2`, the growth inhibition was 3%. The same measure for `Nc1ncc(-c2ccc(Br)cc2)s1`: 47%. Take `Cc1cc2cc3cc(C)c(N)cc3nc2cc1N`: the growth inhibition was 37%. For `CC12C(=O)OC(=O)C(c3ccccc31)c1ccccc12`, the growth inhibition was -30%. For `c1ccc2c(OCC3CO3)cccc2c1` (centres undefined), the growth inhibition was 73% (active). `CCOC(=N)c1ccc(O)c(OC)c1`: the growth inhibition is -6%. As for `Nc1cc(N)c(N=Nc2cccc3c(S(=O)(=O)O)cccc23)cc1N=Nc1cc([N+](=O)[O-])ccc1O`, the growth inhibition is -4%. The same measure for `COC(=O)Oc1cc(Cl)c(Cl)cc1Cl`: 7%; for `O=C(O)C1CC(c2ccccc2)=NN1c1ccccc1` (centres undefined): -9%. For the molecule `COc1cc([C@@H]2c3cc4c(cc3[C@@H](Nc3ccc(NC(=O)c5cc([N+](=O)[O-])cn5C)cc3)[C@H]3COC(=O)[C@H]23)OCO4)cc(OC)c1O`, the growth inhibition is 27%. Next, `O=C(O)c1ccccc1/C=N/N=C1c2ccccc2-c2ccccc21`: -2%; `O=C1CC(=O)c2ccccc21`: 6%; `Nc1ncnc2c1ncn2C1OC(CO)CC1O` (centres undefined): -10%.
